From PubChem BioAssay AID1159580 (chemical genetic matrix, 2015)
Values joined by “and” are separate entries in the source; they are usually repeats but may differ in a detail not shown here. Equal values may be shown once. The campaign covered roughly 5,500 compounds. About 2,000 (36%) were called active. Inconclusive results (about 18%) are left out. This is one part of the list. A number with no mark means an inactive call. No stated cut-off is given here; in the data, active means normalized growth mostly below about 0.91 (no sharp cut-off); inconclusive means no clear call, values can overlap the other calls; inactive means mostly above about 0.92.

Assay: chemical genetic growth profiling, strain panel (AID 1159580);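 further: tested at 20 µM; growth read once vehicle control cultures reached saturation at 30 °C; 1 = growth at the plate median or of vehicle wells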
Settings: S. cerevisiae deletion strains, growth OD

CC12CCC3C(=CCc4cc(O)ccc43)C1CCC2=O (stereo not given)
normalized growth (locus YAL021C, strain ccr4, stronger effect = lower value): 0.932
normalized growth (locus YAL026C, strain drs2, stronger effect = lower value): 0.992
normalized growth (locus YAL030W, strain snc1, stronger effect = lower value): 0.998
normalized growth (locus YBL061C, strain skt5, stronger effect = lower value): 0.971
normalized growth (locus YBR009C, strain hhf1, stronger effect = lower value): 0.972
normalized growth (locus YBR021W, strain FUR4, stronger effect = lower value): 0.913
normalized growth (locus YBR023C, strain chs3, stronger effect = lower value): 0.974
normalized growth (locus YBR171W, strain sec66, stronger effect = lower value): 0.986
normalized growth (locus YBR229C, strain ROT2, stronger effect = lower value): 0.989
normalized growth (locus YBR231C, strain swc5, stronger effect = lower value): 0.978
normalized growth (locus YBR279W, strain paf1, stronger effect = lower value): 0.964
normalized growth (locus YCL011C, strain gbp2, stronger effect = lower value): 0.98
normalized growth (locus YCL016C, strain dcc1, stronger effect = lower value): 0.99
normalized growth (locus YCL029C, strain bik1, stronger effect = lower value): 0.995
normalized growth (locus YCL061C, strain MRC1, stronger effect = lower value): 0.965
normalized growth (locus YCL069W, strain vba3, stronger effect = lower value): 0.964
normalized growth (locus YCR088W, strain abp1, stronger effect = lower value): 0.981
normalized growth (locus YDL005C, strain med2, stronger effect = lower value): 0.959
normalized growth (locus YDL035C, strain GPR1, stronger effect = lower value): 0.898
normalized growth (locus YDL040C, strain nat1, stronger effect = lower value): 0.995
normalized growth (locus YDL074C, strain BRE1, stronger effect = lower value): 0.882
normalized growth (locus YDL101C, strain DUN1, stronger effect = lower value): 0.975
normalized growth (locus YDL185W, strain tfp1, stronger effect = lower value): 1.01
normalized growth (locus YDL192W, strain arf1, stronger effect = lower value): 0.956
normalized growth (locus YDR001C, strain nth1, stronger effect = lower value): 0.976
normalized growth (locus YDR069C, strain doa4, stronger effect = lower value): 0.966
normalized growth (locus YDR101C, strain arx1, stronger effect = lower value): 1.01
normalized growth (locus YDR137W, strain rgp1, stronger effect = lower value): 0.614 (active)
normalized growth (locus YDR150W, strain NUM1, stronger effect = lower value): 0.991
normalized growth (locus YDR159W, strain sac3, stronger effect = lower value): 0.978
normalized growth (locus YDR162C, strain NBP2, stronger effect = lower value): 0.515 (active)
normalized growth (locus YDR195W, strain ref2): 1.12
normalized growth (locus YDR297W, strain sur2, stronger effect = lower value): 0.983
normalized growth (locus YDR318W, strain mcm21, stronger effect = lower value): 0.962
normalized growth (locus YDR334W, strain swr1, stronger effect = lower value): 0.936
normalized growth (locus YDR335W, strain msn5, stronger effect = lower value): 0.925
normalized growth (locus YDR388W, stronger effect = lower value): 0.983
normalized growth (locus YDR392W, strain spt3, stronger effect = lower value): 0.937
normalized growth (locus YDR502C, strain sam2, stronger effect = lower value): 0.961
normalized growth (locus YEL003W, strain gim4, stronger effect = lower value): 0.945
normalized growth (locus YEL037C, strain rad23, stronger effect = lower value): 0.99
normalized growth (locus YEL061C, strain CIN8 (second series), stronger effect = lower value): 0.957
normalized growth (locus YEL061C, strain CIN8, stronger effect = lower value): 0.967
normalized growth (locus YER015W, strain faa2, stronger effect = lower value): 0.938
normalized growth (locus YER016W, strain bim1, stronger effect = lower value): 0.976
normalized growth (locus YER110C, stronger effect = lower value): 0.993
normalized growth (locus YER111C, strain swi4, stronger effect = lower value): 0.989
normalized growth (locus YER155C, strain BEM2 (second series), stronger effect = lower value): 0.987
normalized growth (locus YER155C, strain BEM2, stronger effect = lower value): 0.994
normalized growth (locus YER167W, strain BCK2, stronger effect = lower value): 0.988
normalized growth (locus YFR010W, strain ubp6, stronger effect = lower value): 0.964
normalized growth (locus YGL078C, strain dbp3, stronger effect = lower value): 1
normalized growth (locus YGL086W, strain mad1, stronger effect = lower value): 0.949
normalized growth (locus YGL167C, strain pmr1, stronger effect = lower value): 0.96
normalized growth (locus YGL173C, strain kem1, stronger effect = lower value): 0.959
normalized growth (locus YGL227W, strain vid30, stronger effect = lower value): 0.989
normalized growth (locus YGL240W, strain doc1, stronger effect = lower value): 0.946
normalized growth (locus YGL248W, strain PDE1, stronger effect = lower value): 0.936
normalized growth (locus YGL253W, strain hxk2, stronger effect = lower value): 0.961
normalized growth (locus YGR078C, strain PAC10, stronger effect = lower value): 0.903
normalized growth (locus YGR135W, strain pre9, stronger effect = lower value): 0.952
normalized growth (locus YGR229C, strain SMI1, stronger effect = lower value): 0.964
normalized growth (locus YGR252W, strain gcn5, stronger effect = lower value): 0.882
normalized growth (locus YHR013C, strain ard1, stronger effect = lower value): 0.994
normalized growth (locus YHR027C, strain rpn1, stronger effect = lower value): 0.976
normalized growth (locus YHR030C, strain SLT2, stronger effect = lower value): 0.981 and 1.03
normalized growth (locus YHR079C, strain IRE1 (second series), stronger effect = lower value): 1.01
normalized growth (locus YHR079C, strain IRE1, stronger effect = lower value): 1.03
normalized growth (locus YHR094C, strain hxt1, stronger effect = lower value): 1.01
normalized growth (locus YHR129C, strain ARP1, stronger effect = lower value): 0.968
normalized growth (locus YHR142W, strain chs7, stronger effect = lower value): 0.929
normalized growth (locus YHR200W, strain rpn10, stronger effect = lower value): 1
normalized growth (locus YIL066C, strain RNR3, stronger effect = lower value): 0.881
normalized growth (locus YIL073C, strain SPO22, stronger effect = lower value): 0.897
normalized growth (locus YIL125W, strain kgd1, stronger effect = lower value): 0.994
normalized growth (locus YIR030C, strain dcg1, stronger effect = lower value): 0.993
normalized growth (locus YJL092W, strain hpr5, stronger effect = lower value): 0.993
normalized growth (locus YJL095W, strain BCK1 (second series), stronger effect = lower value): 0.982
normalized growth (locus YJL095W, strain BCK1, stronger effect = lower value): 0.819 and 1.04
normalized growth (locus YJL115W, strain asf1, stronger effect = lower value): 0.97
normalized growth (locus YJL129C, strain trk1, stronger effect = lower value): 0.965
normalized growth (locus YJL134W, strain LCB3, stronger effect = lower value): 0.988
normalized growth (locus YJL154C, strain vps35, stronger effect = lower value): 0.983
normalized growth (locus YJL164C, strain tpk1, stronger effect = lower value): 0.964
normalized growth (locus YJL166W, strain qcr8, stronger effect = lower value): 0.952
normalized growth (locus YJL168C, strain set2, stronger effect = lower value): 0.994
normalized growth (locus YJL187C, strain SWE1 (second series), stronger effect = lower value): 0.928
normalized growth (locus YJR043C, strain POL32, stronger effect = lower value): 0.933
normalized growth (locus YJR066W, strain TOR1, stronger effect = lower value): 0.99
normalized growth (locus YKL009W, strain mrt4, stronger effect = lower value): 0.948
normalized growth (locus YKL068W, stronger effect = lower value): 0.995
normalized growth (locus YKL085W, strain MDH1 (second series), stronger effect = lower value): 0.98
normalized growth (locus YKL085W, strain MDH1, stronger effect = lower value): 0.98
normalized growth (locus YKL160W, strain elf1, stronger effect = lower value): 0.942
normalized growth (locus YKL190W, strain CNB1, stronger effect = lower value): 0.977
normalized growth (locus YKR001C, strain vps1, stronger effect = lower value): 0.908
normalized growth (locus YKR091W, strain srl3, stronger effect = lower value): 0.98
normalized growth (locus YLL001W, strain dnm1, stronger effect = lower value): 0.94
normalized growth (locus YLL026W, stronger effect = lower value): 0.988
normalized growth (locus YLL041C, strain sdh2, stronger effect = lower value): 0.974
normalized growth (locus YLR027C, strain aat2, stronger effect = lower value): 0.968
normalized growth (locus YLR039C, strain RIC1, stronger effect = lower value): 0.397 (active)
normalized growth (locus YLR058C, strain SHM2, stronger effect = lower value): 0.958
normalized growth (locus YLR102C, strain apc9, stronger effect = lower value): 1.02
normalized growth (locus YLR113W, strain HOG1, stronger effect = lower value): 1.07
normalized growth (locus YLR221C, strain rsa3, stronger effect = lower value): 0.956
normalized growth (locus YLR258W, strain gsy2, stronger effect = lower value): 0.968
normalized growth (locus YLR262C, strain YPT6 (second series), stronger effect = lower value): 0.598 (active)
normalized growth (locus YLR262C, strain YPT6, stronger effect = lower value): 0.377 (active)
normalized growth (locus YLR268W, strain sec22, stronger effect = lower value): 0.973
normalized growth (locus YLR320W, strain mms22, stronger effect = lower value): 0.94
normalized growth (locus YLR330W, strain CHS5, stronger effect = lower value): 0.979
normalized growth (locus YLR342W, strain FKS1 (second series), stronger effect = lower value): 0.76 (active)
normalized growth (locus YLR342W, strain FKS1, stronger effect = lower value): 0.914
normalized growth (locus YLR357W, strain rsc2, stronger effect = lower value): 1.02
normalized growth (locus YLR370C, strain arc18, stronger effect = lower value): 0.98
normalized growth (locus YLR371W, strain rom2, stronger effect = lower value): 0.986
normalized growth (locus YLR384C, strain iki3, stronger effect = lower value): 0.96
normalized growth (locus YLR418C, strain cdc73, stronger effect = lower value): 0.905
normalized growth (locus YML016C, strain PPZ1, stronger effect = lower value): 0.973
normalized growth (locus YML032C, strain rad52, stronger effect = lower value): 0.958
normalized growth (locus YML120C, strain ndi1, stronger effect = lower value): 0.971
normalized growth (locus YML124C, strain tub3, stronger effect = lower value): 0.995
normalized growth (locus YMR058W, strain fet3, stronger effect = lower value): 0.959
normalized growth (locus YMR078C, strain ctf18, stronger effect = lower value): 0.994
normalized growth (locus YMR125W, strain sto1, stronger effect = lower value): 0.988
normalized growth (locus YMR129W, stronger effect = lower value): 0.987
normalized growth (locus YMR205C, strain PFK2, stronger effect = lower value): 0.945
normalized growth (locus YMR223W, strain ubp8, stronger effect = lower value): 0.973
normalized growth (locus YMR231W, strain pep5, stronger effect = lower value): 0.969
normalized growth (locus YMR307W, strain GAS1, stronger effect = lower value): 0.763
normalized growth (locus YNL067W, strain RPL9B, stronger effect = lower value): 0.935
normalized growth (locus YNL071W, strain lat1, stronger effect = lower value): 0.978
normalized growth (locus YNL128W, strain TEP1, stronger effect = lower value): 0.967
normalized growth (locus YNL183C, strain NPR1, stronger effect = lower value): 0.986
normalized growth (locus YNL209W, strain ssb2, stronger effect = lower value): 0.973
normalized growth (locus YNL233W, strain BNI4, stronger effect = lower value): 0.936
normalized growth (locus YNL248C, strain rpa49, stronger effect = lower value): 0.908
normalized growth (locus YNL250W, strain rad50, stronger effect = lower value): 0.992
normalized growth (locus YNL271C, strain bni1, stronger effect = lower value): 0.974
normalized growth (locus YNL298W, strain CLA4, stronger effect = lower value): 0.963
normalized growth (locus YNL307C, strain MCK1, stronger effect = lower value): 0.826 (active)
normalized growth (locus YNL322C, strain KRE1 (second series), stronger effect = lower value): 0.984
normalized growth (locus YNL322C, strain KRE1, stronger effect = lower value): 0.988
normalized growth (locus YNR049C, strain mso1, stronger effect = lower value): 0.987
normalized growth (locus YNR052C, strain pop2, stronger effect = lower value): 0.901 (active)
normalized growth (locus YOL006C, strain TOP1, stronger effect = lower value): 0.618
normalized growth (locus YOL012C, strain htz1): 1.37
normalized growth (locus YOL147C, strain pex11, stronger effect = lower value): 1
normalized growth (locus YOR001W, strain rrp6, stronger effect = lower value): 0.955
normalized growth (locus YOR061W, strain CKA2, stronger effect = lower value): 0.971
normalized growth (locus YOR069W, strain VPS5, stronger effect = lower value): 0.978
normalized growth (locus YOR070C, strain gyp1, stronger effect = lower value): 0.979
normalized growth (locus YOR080W, strain dia2, stronger effect = lower value): 0.963
normalized growth (locus YOR083W, strain WHI5, stronger effect = lower value): 0.934
normalized growth (locus YOR106W, strain vam3, stronger effect = lower value): 0.902
normalized growth (locus YOR136W, strain idh2, stronger effect = lower value): 1.01
normalized growth (locus YOR144C, strain elg1, stronger effect = lower value): 0.993
normalized growth (locus YOR184W, strain ser1, stronger effect = lower value): 0.81 (active)
normalized growth (locus YOR231W, strain MKK1, stronger effect = lower value): 1.04
normalized growth (locus YOR265W, strain rbl2, stronger effect = lower value): 0.977
normalized growth (locus YOR270C, strain vph1, stronger effect = lower value): 0.852
normalized growth (locus YOR290C, strain snf2, stronger effect = lower value): 0.961
normalized growth (locus YOR316C, strain cot1, stronger effect = lower value): 0.987
normalized growth (locus YPL051W, strain arl3, stronger effect = lower value): 0.916
normalized growth (locus YPL055C, strain LGE1, stronger effect = lower value): 0.89
normalized growth (locus YPL078C, strain atp4, stronger effect = lower value): 0.908
normalized growth (locus YPL106C, strain sse1, stronger effect = lower value): 0.992
normalized growth (locus YPL240C, strain hsp82, stronger effect = lower value): 0.986
normalized growth (locus YPL256C, strain CLN2, stronger effect = lower value): 1.06
normalized growth (locus YPR119W, strain clb2, stronger effect = lower value): 1
normalized growth (locus YPR141C, strain kar3, stronger effect = lower value): 0.996
normalized growth (locus YPR163C, strain tif3, stronger effect = lower value): 0.875 (active)
normalized growth (locus YPR167C, strain met16, stronger effect = lower value): 0.975
normalized growth (strain wtn01, stronger effect = lower value): 0.986
